target: PUM1 PUF domain R4-GPC (Homo sapiens, UniProt Q14671 828-1176, N971G;H972P;Q975C); assay: yeast three-hybrid, YBZ-1, SC-Leu-His + 0.5 mM 3-AT, 4 days; settings: tags: N-Gal4 AD-HA kept; label: inside an RPR1-promoter hybrid RNA with tandem MS2 sites; ssRNA
Summary of the method: (§1)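 Repeat regions from input (SC-Leu) and selection (SC-Leu-His + 0.5 mM 3-AT) plates were PCR-amplified and Illumina-sequenced after four days of growth. The cells were strain YBZ-1 with a LexA–MS2 coat fusion and a HIS3 reporter, co-expressing Pumilio-1 PUF domain libraries and matching RNA elements from a centromeric plasmid. The interaction score is the log change in variant frequency from input to selection, taken in log2 with a pseudocount of 1 for absent variants.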

Row | Sequence | binding signal
1 | GGCUAGAACUAGUGGAUCCCCCGGCGCCCGGCGGCUCGAGCCCGGGUAAGUGUACAUAGUCUGCAUGCCGCCGGGCGCCAUGCCUGCAGGUCGACUCUAGAAAACAUG | 1.58 log2 enrichment (interaction score)
2 | GGCUAGAACUAGUGGAUCCCCCGGCGCCCGGCGGCUCGAGCCCGGGUAAGUGUAAAUAGUCUGCAUGCCGCCGGGCGCCAUGCCUGCAGGUCGACUCUAGAAAACAUG | 4.57 log2 enrichment (interaction score)
3 | GGCUAGAACUAGUGGAUCCCCCGGCGCCCGGCGGCUCGAGCCCGGGUAAGUGUAUAUAGUCUGCAUGCCGCCGGGCGCCAUGCCUGCAGGUCGACUCUAGAAAACAUG | 2.93 log2 enrichment (interaction score)

target: PUM1 PUF domain R3-FWS (Homo sapiens, UniProt Q14671 828-1176, C935F;R936W;Q939S); assay: as above; settings: tags: N-Gal4 AD-HA kept; label: inside an RPR1-promoter hybrid RNA with tandem MS2 sites; ssRNA
Summary of the method: as §1

Row | Sequence | binding signal
4 | GGCUAGAACUAGUGGAUCCCCCGGCGCCCGGCGGCUCGAGCCCGGGUAAGUGUAAGUAGUCUGCAUGCCGCCGGGCGCCAUGCCUGCAGGUCGACUCUAGAAAACAUG | 7.37 log2 enrichment (interaction score)
5 | GGCUAGAACUAGUGGAUCCCCCGGCGCCCGGCGGCUCGAGCCCGGGUAAGUGUAAUUAGUCUGCAUGCCGCCGGGCGCCAUGCCUGCAGGUCGACUCUAGAAAACAUG | 2.99 log2 enrichment (interaction score)
6 | GGCUAGAACUAGUGGAUCCCCCGGCGCCCGGCGGCUCGAGCCCGGGUAAGUGUAAAUAGUCUGCAUGCCGCCGGGCGCCAUGCCUGCAGGUCGACUCUAGAAAACAUG | 3.07 log2 enrichment (interaction score)

target: PUM1 PUF domain R3-CRT (Homo sapiens, UniProt Q14671 828-1176, Q939T); assay: as above; settings: tags: N-Gal4 AD-HA kept; label: inside an RPR1-promoter hybrid RNA with tandem MS2 sites; ssRNA
Summary of the method: as §1

PUM1 PUF domain R3-CRT, sequence (Q14671 828-1176 Q939T): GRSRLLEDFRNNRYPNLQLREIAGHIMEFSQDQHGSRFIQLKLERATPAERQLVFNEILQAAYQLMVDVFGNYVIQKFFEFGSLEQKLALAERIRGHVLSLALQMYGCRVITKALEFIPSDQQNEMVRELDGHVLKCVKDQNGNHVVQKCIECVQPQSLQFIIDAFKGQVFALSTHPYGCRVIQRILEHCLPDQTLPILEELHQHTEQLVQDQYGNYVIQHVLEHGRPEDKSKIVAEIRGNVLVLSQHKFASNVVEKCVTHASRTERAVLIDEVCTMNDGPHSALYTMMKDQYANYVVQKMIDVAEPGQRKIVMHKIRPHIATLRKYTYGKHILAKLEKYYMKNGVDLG

Row | Sequence | binding signal
7 | GGCUAGAACUAGUGGAUCCCCCGGCGCCCGGCGGCUCGAGCCCGGGUAAGUGUAAGUAGUCUGCAUGCCGCCGGGCGCCAUGCCUGCAGGUCGACUCUAGAAAACAUG | 1.54 log2 enrichment (interaction score)
8 | GGCUAGAACUAGUGGAUCCCCCGGCGCCCGGCGGCUCGAGCCCGGGUAAGUGUAAUUAGUCUGCAUGCCGCCGGGCGCCAUGCCUGCAGGUCGACUCUAGAAAACAUG | 1.12 log2 enrichment (interaction score)
9 | GGCUAGAACUAGUGGAUCCCCCGGCGCCCGGCGGCUCGAGCCCGGGUAAGUGUAAAUAGUCUGCAUGCCGCCGGGCGCCAUGCCUGCAGGUCGACUCUAGAAAACAUG | 3.85 log2 enrichment (interaction score)

target: PUM1 PUF domain R3-GRD (Homo sapiens, UniProt Q14671 828-1176, C935G;Q939D); assay: as above; settings: tags: N-Gal4 AD-HA kept; label: inside an RPR1-promoter hybrid RNA with tandem MS2 sites; ssRNA
Summary of the method: as §1

PUM1 PUF domain R3-GRD, sequence (Q14671 828-1176 C935G/Q939D): as the sequence (Q14671 828-1176 Q939T) above, with C108G, T112D counted along it

Row | Sequence | binding signal
10 | GGCUAGAACUAGUGGAUCCCCCGGCGCCCGGCGGCUCGAGCCCGGGUAAGUGUAAGUAGUCUGCAUGCCGCCGGGCGCCAUGCCUGCAGGUCGACUCUAGAAAACAUG | 6.36 log2 enrichment (interaction score)
11 | GGCUAGAACUAGUGGAUCCCCCGGCGCCCGGCGGCUCGAGCCCGGGUAAGUGUAAUUAGUCUGCAUGCCGCCGGGCGCCAUGCCUGCAGGUCGACUCUAGAAAACAUG | 2.16 log2 enrichment (interaction score)
12 | GGCUAGAACUAGUGGAUCCCCCGGCGCCCGGCGGCUCGAGCCCGGGUAAGUGUAAAUAGUCUGCAUGCCGCCGGGCGCCAUGCCUGCAGGUCGACUCUAGAAAACAUG | 4.82 log2 enrichment (interaction score)
